Screening results (PubChem BioAssay)
Sm TGR block: qHTS Assay for the Inhibitors of Schistosoma Mansoni Peroxiredoxins; Potency, µM (highest dose often 114 µM), without a hit: at the highest dose activity change, negative = inhibition, usual class: inhibitors; Schistosoma mansoni thioredoxin glutathione reductase (TGR), Q962Y6; AID 485364, 2010; 360,000 compounds, 3% hits; purified TGR, DTNB reduction, TNB absorbance 405 nm; note: nearly all actives have a fitted effect of over 60% in size
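First, TGR (20 nM dispensed) and NADPH were mixed with compound. Second, a 15 min room-temperature incubation followed. Third, further NADPH and then DTNB were added to start the reaction. Finally, TNB absorbance was monitored kinetically.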
AmpC inh detg: qHTS Inhibitors of AmpC Beta-Lactamase (assay with detergent) | 370,000 compounds, 0.041% hits | Potency, µM (titrated, usually from 114 µM), inactives show top-dose activity change, negative = inhibition, hits mostly inhibitors | AID 485294, 2010 | AmpC hydrolysis of nitrocefin, absorbance 480 nm, 0.01% Triton;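 note: 0% = no-compound wells and -100% = no-enzyme wells; nearly all actives have a fitted effect of over 25% in size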
Target sequence (P00811 whole entry, looked up): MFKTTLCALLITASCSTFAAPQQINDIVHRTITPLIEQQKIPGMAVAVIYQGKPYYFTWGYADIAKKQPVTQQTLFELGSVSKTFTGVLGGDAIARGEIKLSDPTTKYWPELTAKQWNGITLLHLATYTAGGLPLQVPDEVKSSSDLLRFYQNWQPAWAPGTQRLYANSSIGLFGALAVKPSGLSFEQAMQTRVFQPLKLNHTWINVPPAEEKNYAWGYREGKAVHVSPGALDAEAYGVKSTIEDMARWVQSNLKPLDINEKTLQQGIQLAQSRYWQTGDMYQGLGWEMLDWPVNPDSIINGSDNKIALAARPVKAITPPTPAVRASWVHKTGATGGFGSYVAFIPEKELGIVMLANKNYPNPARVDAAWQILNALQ
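20 mM phosphate pH 7.0 + 0.01% (detergent screen) or 0.0001% Triton X-100; 5.3 nM AmpC reagent; cpd preinc 15 min RT; nitrocefin (800 uM stock) to start; A480 q20 s × 4 min; Activity was normalised to no-enzyme and no-compound control wells.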
FMDV antiviral: High Throughput Screening for Foot and Mouth Disease Virus Antivirals; FMDV antiviral cell-based qHTS; Potency, µM (titrated, usually from 57.9 µM), for the others: at the highest dose activity change, negative = inhibition, usual class: inhibitors; 410,000 compounds, 1.2% hits; calls by dose curve; tested in HEK293T cells; note: read-out not given here; nearly all actives have a fitted effect of over 45% in size
AMA1-RON2 inh: qHTS for Inhibitors of AMA1-RON; Towards Development of Antimalarial Drug Lead: Primary Screen; Plasmodium falciparum AMA1 (3D7) - RON2 peptide interaction; AlphaScreen AMA1-biotinylated RON2 peptide binding; Potency, µM (doses to about 58.2 µM), without a hit: at the highest dose activity change, negative = inhibition, actives largely listed as inhibitors; 360,000 compounds, 0.2% hits;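 note: 0% = vehicle wells and -100% = peptide control; nearly all actives have a fitted effect of over 45% in size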
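AMA1 (3D7) with his tag at 25 nM final met compounds first, then biotinylated RON2 peptide at 25 nM; detection used donor plus acceptor beads, 10 µg/mL apiece, read by AlphaScreen after 30 min at room temperature.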
AmpC no deterg: qHTS Inhibitors of AmpC Beta-Lactamase (assay without detergent); P00811; AmpC nitrocefin hydrolysis, absorbance 480 nm, 0.0001% Triton; Potency, µM (top dose mostly 57.1 µM), inactives show at the top dose activity change, negative = inhibition, most hits filed as inhibitors; 330,000 compounds, 0.52% hits; AID 485341, 2010;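 note: plate controls were no compound for no effect and no enzyme for full effect; nearly all actives have a fitted effect of over 20% in size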
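20 mM phosphate pH 7.0 + 0.01% (detergent screen) or 0.0001% Triton X-100; 5.3 nM AmpC reagent; cpd preinc 15 min RT; nitrocefin (800 uM stock) to start; A480 q20 s × 4 min; Activity was normalised to no-enzyme and no-compound control wells.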
* = called active by the depositor; u = inconclusive; x = no result given; [ ] = dose if it differs, or a comment. Most compounds without a hit are left out; they make up all but 4.1% or so of the library. Unless noted, calls come from the whole dose curve; as a rule, active = well fitted curve in the direction sought with a large enough effect; inconclusive = small, poorly fitted or top-dose-only effect, or another doubt; inactive = no such curve, though single readings can be large; an effect the other way counts as inactive or inconclusive. Unless noted, % is set by controls: 0 for no effect and ±100 for the full control effect; potency is the fitted concentration of half-maximal effect.

SMILES	Sm TGR block	AmpC inh detg	FMDV antiviral	AMA1-RON2 inh	AmpC no deterg
COc1ccc(CNC(=O)c2cnn(-c3ncc4c(n3)-c3ccccc3CC4)c2C)cc1OC	x	x	33.9%	x	x
O=C(NC(=S)Nc1ccccc1[N+](=O)[O-])c1ccccc1	u	12.1%	37.2%	19.0%	-33.4%
CCc1c(C)c(C#N)c2nc3ccccc3n2c1Nc1cccc(C(F)(F)F)c1	1.6%	-0.5%	0.0%	x	x
CS(=O)(=O)c1ccc(C(=O)OCC(=O)N2CCN(CCC3CCCCC3)CC2)cc1[N+](=O)[O-]	x	x	25.1µM*	x	x
Cc1ccc(NC(=O)CSc2nnc(-c3ccco3)o2)cc1	79.4µM*	u	11.0%	-8.2%	-28.7%
O=C(O)c1cc(-c2ccc(/C=C3\NC(=O)N(c4ccc(Cl)cc4)C3=O)o2)ccc1Cl	u	-7.9%	6.3%	-16.7%	-31.6%
CC(C)SC1=NC(C)(C)C=C(/C=C/c2ccc(Cl)cc2Cl)N1	15.8µM*	-0.2%	u	-7.0%	-10.6%
Cc1ccc(C(=O)Nc2ccc(C(=O)OCc3cc(=O)n4nc(C5CC5)sc4n3)cc2)cc1	5.6%	8.4%	-14.6%	x	x
CC1(C)CC(=O)C2=C(C1)N(Cc1ccco1)C(=O)C2(NC(=O)C1CCCCC1)C(F)(F)F (centres undefined)	31.6µM*	-3.2%	13.6%	5.7%	31.4%
O=C(CN1CCN(Cc2ccccc2Cl)CC1)N/N=C/C=C/c1ccco1	20µM*	1.1%	-16.9%	53.6%	46.5%
CCOC(=O)c1cc2c(=O)n3ccccc3nc2n(Cc2ccco2)c1=NC(=O)c1ccccc1OC	5.62µM*	6.3%	-8.5%	-3.2%	-16.9%
Oc1ccc(C[C@H]2CNC(=S)N2C[C@H]2CCCN2C[C@H](Cc2ccccc2)N2C[C@H](Cc3ccc(O)cc3)N(CC3CCCCCC3)C2=S)cc1	x	x	-25.0%	23.3%	x
O=C(NCc1ccc2[nH]c3c(c2c1)CCCC3)c1ccc(S(=O)(=O)N2CCOCC2)cc1	-0.7%	-15.8%	-4.7%	-8.5%	0.9%
COc1ccc(Br)cc1/C=C/C(=O)Nc1ccc2ccccc2c1	0.2%	-8.1%	-6.8%	9.2%	u
COc1ccc(OC)c2sc(N3CCc4ccccc4C3)nc12	-3.3%	u	27.0%	-24.8%	34.8%
c1ccc(CN(Cc2ccco2)C(c2ccncc2)c2nnnn2C2CCCC2)cc1 (centres undefined)	22.4µM*	-0.5%	x	-8.6%	-25.8%
O=C(Nc1cccc(S(=O)(=O)N2CCCCC2)c1)c1ccc(S(=O)(=O)C(F)F)cc1	2.4%	-14.0%	28.2µM*	-13.4%	22.4µM*
CC(C)N(C)C1CCN(S(=O)(=O)c2ccc3[nH]c(=O)ccc3c2)CC1	50.1µM*	3.7%	-15.4%	x	x
COc1ccc([C@]23Cc4cc(OC)c(OC)cc4C(O2)c2c(cc(C)n(Cc4ccccc4)c2=O)O3)cc1	u	-6.3%[22.9 µM]	x	x	-21.3%[11.4 µM]
Cc1cccc(/C=C(\c2nc3ccccc3[nH]2)S(=O)(=O)c2ccccc2)c1	u	-3.5%	8.91µM*	-3.4%	-26.5%
Cn1c(SC2=CS(=O)(=O)c3ccccc32)nc2ccccc21	39.8µM*	1.8%	28.2µM*	-5.4%	-15.3%
COC(=O)c1ccccc1NC(=O)c1ccc(COc2cccc3ccccc23)o1	56.2µM*	1.5%	13.1%	-12.2%	-26.9%
O=C(c1ccccc1)c1nn(-c2ccccc2)c(=O)cc1C(F)(F)F	-13.3%	-2.4%	-27.1%	-5.1%	-1.2%
CCOC(=O)c1ccc(N2C(=O)c3[nH]nc(-c4ccccc4)c3C2c2ccc(CC)cc2)cc1 (centres undefined)	7.2%	0.6%	u	x	x
COC(=O)C1CCN(Cc2ccc3c(c2)CN(C(=O)c2ncc(C)[nH]2)CCO3)CC1	x	x	-12.0%	x	x
Cc1cccc(NC(=O)CSc2c3c(nc4ccccc24)CCC3)n1	0.8%	u	u	-13.8%	-26.1%
CCOCCCNCc1ccc(OC)cc1	-9.3%	-0.3%	13.5%	-15.9%	-15.8%
COc1cc(NC(=O)Nc2cccc(-c3noc(C)n3)c2)cc(OC)c1OC	-5.8%	2.6%	u	x	x
